Bioassay records: PubChem BioAssay, National Center for Advancing Translational Sciences (NCATS)
AmpC no deterg: AmpC beta-lactamase inhibition without detergent | P00811 | AmpC nitrocefin hydrolysis, absorbance 480 nm, 0.0001% Triton | Potency, µM (highest dose often 57.1 µM), for inactives: at the highest dose activity change, negative = inhibition, hits mostly inhibitors | 0.52% of 330,000 active;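 note: plate controls were no compound for no effect and no enzyme for full effect; nearly all actives have a fitted effect of over 20% in size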
Target sequence (P00811 whole entry, looked up): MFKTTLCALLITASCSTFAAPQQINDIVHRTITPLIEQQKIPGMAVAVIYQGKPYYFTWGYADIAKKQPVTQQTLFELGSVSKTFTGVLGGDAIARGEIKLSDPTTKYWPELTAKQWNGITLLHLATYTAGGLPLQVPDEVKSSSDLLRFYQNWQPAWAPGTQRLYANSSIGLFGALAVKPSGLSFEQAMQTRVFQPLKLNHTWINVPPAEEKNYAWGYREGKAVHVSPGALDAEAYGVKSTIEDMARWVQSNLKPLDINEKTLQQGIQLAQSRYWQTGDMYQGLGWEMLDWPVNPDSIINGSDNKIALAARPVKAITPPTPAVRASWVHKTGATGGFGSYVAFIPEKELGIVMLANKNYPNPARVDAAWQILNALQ
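20 mM phosphate pH 7.0 + 0.01% (detergent screen) or 0.0001% Triton X-100; 5.3 nM AmpC reagent; cpd preinc 15 min RT; nitrocefin (800 uM stock) to start; A480 q20 s × 4 min; Activity was normalised to no-enzyme and no-compound control wells.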
Sm TGR inh: inhibitors of Schistosoma mansoni thioredoxin glutathione reductase. Q962Y6. 3% of 360,000 active. Potency, µM (series often up to 114 µM), inactives show at the highest dose activity change, negative = inhibition, hits mostly inhibitors. AID 485364. purified TGR, DTNB reduction, TNB absorbance 405 nm; note: % is set by controls: 0 for no effect and ±100 for the full control effect; nearly all actives have a fitted effect of over 60% in size
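Kinetic colorimetric format: TGR-catalysed, NADPH-driven DTNB reduction monitored via TNB absorbance. Enzyme dispensed at 20 nM; compound exposure 15 min at room temperature before reaction start.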
SARS PLP yeast: SARS-CoV PLP inhibition in yeast | S. cerevisiae expressing SARS-CoV PLpro, growth rescue | Potency, µM (top dose mostly 32.9 µM), inactives show at the highest dose activity, positive = growth rescue, hits mostly activators | 0.19% of 330,000 active; calls by dose curve; note: 0% is about no effect; nearly all actives have a fitted effect of over 55% in size
AmpC inh detg: AmpC beta-lactamase inhibition with detergent present. Potency, µM (series often up to 114 µM), for inactives: at the top dose activity change, negative = inhibition, actives largely listed as inhibitors. AmpC hydrolysis of nitrocefin, absorbance 480 nm, 0.01% Triton. 0.041% of 370,000 active. P00811. AID 485294;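 note: 0% = no-compound wells and -100% = no-enzyme wells; nearly all actives have a fitted effect of over 25% in size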
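AmpC (5.3 nM in the dispensed reagent) in 20 mM phosphate pH 7.0 with 0.01% (detergent screen) or 0.0001% Triton X-100 was preincubated with compounds for 15 min at room temperature. Nitrocefin was then added from an 800 uM solution, and hydrolysis was followed at 480 nm.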
RE007 growth inh: less growth of the S. pombe RE007 Vpr strain; AID 651644; Potency, µM (titrated, usually from 92.2 µM), inactives show at the highest dose activity change, negative = less growth, hits mostly inhibitors; 0.21% of 360,000 active; S. pombe RE007 Vpr strain, BacTiter-Glo ATP luminescence, 24 h; active = well fitted falling curve with a large enough effect; inconclusive = small, poorly fitted or top-dose-only effect; inactive = no such curve, though single readings can be large or run the other way; note: % is set by controls: 0 for no effect and ±100 for the full control effect; nearly all actives have a fitted effect of over 50% in size
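Fission yeast RE007 carrying one integrated HIV-1 vpr copy, seeded at OD 0.01 in PMG+AL medium with 23 nL pinned compound. Grown 24 h at 30 degrees; viability read by BacTiter-Glo luminescence after 5 min.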
TbPYK inhibitor: blocks Trypanosoma brucei pyruvate kinase | TbPYK enzyme, Kinase-Glo Plus ATP luminescence, 45 min | Q57TT1 | 0.12% of 410,000 active | Potency, µM (top dose mostly 76.8 µM), without a hit: top-dose activity, negative = inhibition, actives largely listed as inhibitors; note: % is set by controls: 0 for no effect and ±100 for the full control effect; nearly all actives have a fitted effect of over 50% in size
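Luminescence from Kinase-Glo Plus, added after a 45-minute room-temperature reaction, served as the end-point read-out. The enzyme and substrate were preincubated with compound before ADP (130 uM final) initiated turnover. Concentration-effect curves came from normalized qHTS data.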
* marks the source's active call; other numbers are inactive results; u = inconclusive; x = no result given. The list is not random: actives were taken first. Their share in the collection is about 3.3%. Unless noted, calls come from the whole dose curve; as a rule, active = well fitted curve in the direction sought with a large enough effect; inconclusive = small, poorly fitted or top-dose-only effect, or another doubt; inactive = no such curve, though single readings can be large; an effect the other way counts as inactive or inconclusive. Potency is the fitted concentration of half-maximal effect.

SMILES	AmpC no deterg	Sm TGR inh	SARS PLP yeast	AmpC inh detg	RE007 growth inh	TbPYK inhibitor
Cc1ccc(Nc2nnc(-c3ccc(C)c(S(=O)(=O)N4CCN(C)CC4)c3)c3ccccc23)c(C)c1	x	-1.4%	x	10.7%	x	1.3%
CCCCCCC(=O)N(O)C1CC(=O)N(c2ccc(Br)cc2)C1=O (stereo not given)	-37.3%	0.708µM*	-42.4%	12.1%	u	-32.8%
CC(C)Cn1c(=O)c2sccc2n2c(CCCC(=O)NC3CCCCC3)nnc12	x	6.8%	x	6.6%	x	0.6%
O=c1c(C(c2ccccc2)c2c(O)nc3n(c2=O)CCCS3)c(O)nc2n1CCCS2	-26.8%	4.47µM*	4.0%	-10.8%	-1.9%	-8.9%
O=C(O)c1cccc2c1C(=O)c1cc([N+](=O)[O-])cc([N+](=O)[O-])c1-2	x	x	x	x	-8.8%	-8.9%
Cc1ccc(-c2cccc(NC(=O)C3C(C(=O)O)[C@@H]4C=C[C@H]3C4)c2)o1 (stereo not given in full)	-16.4%	20µM*	-1.4%	-6.2%	-18.6%	-10.9%
O=C(COC(=O)c1nc(Cl)c(Cl)c(Cl)c1Cl)NCc1ccccc1	-23.9%	3.98µM*	6.6%	-20.7%	-5.1%	-5.2%
Cc1c(C)c2c(c(C)c1OC(=O)CCC(=O)O)CC[C@@](C)(CCC[C@H](C)CCC[C@H](C)CCCC(C)C)O2	x	x	x	x	x	-0.2%
CCCCCOc1ccc(NC(=O)Cn2c(-c3cncs3)nc3ccccc32)cc1	x	2.5%	x	3.3%	x	-5.7%
Cc1c(NC2(C#N)CCCCC2)c(=O)n(-c2ccccc2)n1C	-11.5%	20µM*	0.3%	3.3%	-3.9%	0.1%
COc1ccc(-c2nc(CS(=O)CC(=O)NCCC3=CCCCC3)c(C)o2)cc1 (stereo not given)	102.8%	39.8µM*	4.6%	-11.5%	-5.9%	1.3%
O=C(Cn1ccccc1=S)c1ccc(Cl)c(Cl)c1	x	x	x	x	0.0%	-22.3%
CCn1c(=NC(=O)CCS(=O)(=O)c2ccccc2)sc2cccc(OC)c21	-11.7%	-6.4%	-0.5%	1.0%	-12.5%	1.5%
CC(=O)Nc1ccc(N2C(=O)CC(Sc3nc(C)cc(C)n3)C2=O)cc1 (stereo not given)	-21.7%	50.1µM*	0.9%	-7.6%	13.7%	4.0%
CCOc1ccc(CCNC(=O)c2cc3c(=O)n(CC)c4ccccc4c3s2)cc1OCC	x	-0.2%	x	-4.7%	x	5.6%
CCOC(=O)c1ccc(CC(=O)c2ccc(O)c(O)c2O)o1	-41.6%	u	10.5%	3.9%	3.6%	-1.2%
COc1cccc(C2CC(c3c(Cl)cccc3Cl)n3nc(N)nc3N2)c1 (stereo not given)	5.62µM*	4.4%	-2.1%	u	-1.6%	-3.1%
COC(=O)c1ccccc1NC(=O)Cn1c(CCC(=O)O)ccc1-c1cccs1	-13.3%	50.1µM*	-7.0%	-0.9%	6.7%	-8.0%
CN(CCC#N)C(=O)COC(=O)c1c2c(nc3ccccc13)/C(=C/c1ccco1)CC2	66.6%	10µM*	-30.1%	-10.8%	-10.0%	-18.6%
CCC(NC(=O)CCl)c1ccc(C)cc1 (stereo not given)	-4.8%	u	0.5%	1.5%	17.1%	4.8%
NC(=O)c1c(NC(=O)CN2CCOCC2)sc2c1CCC2	6.2%	35.5µM*	1.9%	-13.8%	-11.7%	1.2%
COc1cccc(OC)c1OCc1cc(C2C3CCCC=C3C(C#N)=C(N)C2(C#N)C#N)c(C)cc1C (stereo not given)	-13.3%	39.8µM*	2.2%	-13.0%	7.7%	-15.3%
CN(C)c1ccc(NC(=O)CN2C(=O)CN=C(c3ccccc3)c3ccccc32)cc1	13.5%	-2.6%	-4.7%	-10.9%	11.6%	-19.6%
O=C(COc1cc(F)ccc1[N+](=O)[O-])Nc1ccc(N2CCOCC2)cc1	-24.9%	44.7µM*	2.8%	-7.2%	-18.0%	4.2%
COc1ccccc1NC(=O)c1ccc(NC(=O)CSc2nnnn2C)cc1	-19.3%	5.62µM*	1.3%	-12.9%	13.7%	-3.0%
SMILES	AmpC no deterg	Sm TGR inh	SARS PLP yeast	AmpC inh detg	RE007 growth inh	TbPYK inhibitor
CCOc1ccc(-n2c(SCc3nc(-c4ccc(OC)cc4)no3)nnc2-c2ccncc2)cc1	x	7.4%	x	5.6%	x	0.1%
Cc1ccc2nc(NC(=S)NC(=O)c3ccco3)sc2c1	-33.8%	u	-4.1%	-7.9%	12.5%	-2.0%
CCn1c(=O)cc(OCC(=O)NCc2ccc(F)cc2Cl)c2ccccc21	x	-3.1%	x	-0.4%	x	0.4%
Cc1nn(CC(=O)N2CCC(N3CCCCC3)CC2)c(=O)c2c1sc1ccccc12	0.7%	3.8%	-5.2%	-8.2%	-0.1%	4.8%
CCc1cccc(NC(=O)CSc2nnc(-c3cc4occc4n3C)n2-c2ccccc2C)c1	x	0.3%	x	-2.1%	x	-0.6%
CCN1CCN(C(c2ccc(SC)cc2)c2c(O)cc(C)n(Cc3ccco3)c2=O)CC1 (stereo not given)	x	3.55µM*	x	-7.8%	x	4.7%
O=c1oc2ccccc2c2oc3cc(O)c(O)cc3c12	14.1µM*	0.0%	-0.8%	-1.0%	-9.2%	-18.1%
O=C(Nc1ccncc1)Nc1ccc(Br)cc1Cl	7.94µM*	-0.6%	11.1%	u	-1.8%	0.6%
O=C(N/N=C/c1cccc(O)c1)N/N=C/c1cccc(O)c1	-36.7%	-1.8%	0.6%	-8.8%	-1.9%	-15.3%
C=CCN1C(=O)/C(=c2\sc3nc(=O)c(Cc4ccc(OC)c(OC)c4)nn3c2=O)c2ccccc21	-35.5%	0.631µM*	-0.1%	-5.8%	-8.0%	u
CN(Cc1cc(=O)n2ccsc2n1)C1CCCCC1	-30.5%	31.6µM*	-0.2%	0.4%	11.1%	2.1%
CC(=O)OC1C(=O)OCC23CCC4(C)OC4C2OC2CC(OC(=O)C=CC=CC(=O)OCCC1C)C3(C)C21CO1 (stereo not given)	x	x	x	x	5.62µM*	0.4%
COc1ccc(NC(=O)c2c(NC(=O)COc3ccccc3)sc3c2CCC(C)C3)cc1 (stereo not given)	x	-7.5%	x	4.3%	x	-4.9%
Cc1ccc(CNC(=O)C2CCCCN2S(=O)(=O)c2ccc(F)cc2)cc1 (stereo not given)	x	28.8%	x	-4.0%	x	3.5%
COc1ccc(NC(=S)Nc2cccc3cnccc23)cc1	-35.5%	56.2µM*	-5.4%	-8.5%	-28.1%	-10.2%
CC(C)CC(=O)Nc1ccc(C(=O)CN2CCN(c3ccc(O)cc3)CC2)cc1	-3.9%	5.62µM*	3.6%	9.3%	1.5%	-11.5%
COc1ccc(CNC(=O)CN2N=C(c3ccccc3)CCC2=O)c(OC)c1	x	1.4%	x	2.2%	x	5.7%
